Measured values from ChEMBL document CHEMBL1201862, “PubChem BioAssay data set” (2004).
The campaign covered roughly 58,000 sequences. About 4,000 (6.9%) were called active. Cut-off read from the data, not from the text of the source: active = GI50 up to about 1.1 µM and inactive = higher. These entries were drawn from the full list. Measured potencies and affinities stand elsewhere.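 96-well plates; 48 h exposure; 5 concentrations. Endpoints by linear interpolation between flanking doses. Not reached: highest tested concentration assigned. GI50 marks 50% less growth.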

What follows are substances tested on KM12 (assay: NCI tumour cell line growth inhibition, 48 h).

Substance	GI50
[Bis(aminomethyl)pentamethylenesilane]dichloropaltinum(II), CHEMBL2146202	5.56 µM
[Bis(aminomethyl)tetramethylenesilane]dichloropaltinum(II), CHEMBL2146205	78 µM
mu-(1,7-nanodiamine-N,N')bis-(cis-aminedichloroplatimum (II)), CHEMBL2146215	97.1 µM
[Bis(aminomethyl)pentamethylenesilane]tetrachloropaltinum(IV), CHEMBL2146204	4.12 µM
[Bis(aminomethyl)ethylmethylsilane]tetrachloroplatinum(IV), CHEMBL2146192	3.89 µM
[Bis(aminomethyl)diethylsilane]tetrachloroplatinum(IV), CHEMBL2146203	8.85 µM
[Bis(aminomethyl)dimethylsilane]dichloroplatinum (II), CHEMBL2146201	> 100 µM
CISPLATIN, CHEMBL11359	10 µM
[Bis(aminomethyl)dimethylsilane]tetrachloroplatinum(IV), CHEMBL2146190	18.1 µM
[Bis(aminomethyl)tetramethylenesilane]tetrachloropaltinum(IV), CHEMBL2146189	14.8 µM
cis-Bis[[(trimethylsilyl)methyl]amino]tetrachloroplatinum(IV), CHEMBL2146191	9.66 µM
